Experimental data taken from PubChem BioAssay AID1259343 (VanderVen Lab, College of Veterinary Medicine, Cornell …, 2017).
About 2,900 (47%) of roughly 6,200 compounds were called active. No stated cut-off is given here; in the data, active means inhibition above about 50%; inactive means the rest. So high a share suggests a set chosen from earlier hits. Some of the results follow.

Test: Mycobacterium tuberculosis growth inhibition, primary screen (AID 1259343)
Conditions: inhibition: at 10 µM, hits give high values; outcome: 10 uM

Question: With `Cc1nn(C(=O)C(C)N2C(=O)c3ccccc3C2=O)c(C)c1Br` (stereo unspecified) as the compound, how does the inhibition read?
Answer: Its inhibition is 14.3% (inactive).

Question: With `Cc1nn2c(=O)[nH]c(SCc3cccnc3)nc2c1-c1ccccc1` as the compound, how does the inhibition read?
Answer: The inhibition was 33.2% (inactive).

Question: With `Cc1ccc(-n2ccnc(NCC(C)c3ccccc3)c2=O)cc1C` (stereo unspecified) as the compound, how does the inhibition read?
Answer: Its inhibition is 68.9% (active).

Question: Which inhibition does the source give for `CC(C)c1ccc(Oc2ccc3nnnn3n2)cc1` here?
Answer: The inhibition was 55.6% (active).

Question: Which inhibition does the source give for `COc1cccc(Nc2nccc3c2cc(-c2ccccc2)n3C)c1` here?
Answer: Its inhibition is 87.3% (active).

Question: Which inhibition does the source give for `COc1c(C)cc(C(=O)C2CCCN(Cc3cnc(SC)nc3)C2)cc1C` (stereo unspecified) here?
Answer: The inhibition was 47.7% (inactive).

Question: Which inhibition does the source give for `Cc1ncc(-c2ccc(NC(=O)C3CC3C)cc2)o1` (stereo unspecified) here?
Answer: The inhibition was 94.6% (active).

Question: For `O=S(=O)(Nc1cc(Cl)ccc1-n1cncn1)c1ccc(F)cc1`, which inhibition is on record?
Answer: Its inhibition is 66% (active).

Question: For `Cc1nc(C)c(CN2CCCC(C(=O)Nc3ccc(-c4cccc(F)c4)cc3)C2)nc1C` (stereo unspecified), which inhibition is on record?
Answer: The inhibition was 90.5% (active).

Question: For `CC(c1cccs1)N(C)C(=O)COc1ccc(F)cc1` (stereo unspecified), which inhibition is on record?
Answer: Its inhibition is 59.8% (active).

Question: For `Cc1cc(C)cc(NC(=O)CSc2nc(=O)n3ccc(C)cc3n2)c1`, which inhibition is on record?
Answer: The inhibition was -10.5% (inactive).

Question: Which inhibition does the source give for `CCC(C)(C)NC(=O)COC(=O)c1ccc(-c2ccc(O)cc2)cc1` here?
Answer: Its inhibition is 50.1% (active).

Question: With `NC(Cc1ccc(C(F)(F)F)cc1)c1csc(Nc2nccc(C(F)(F)F)n2)n1` (stereo unspecified) as the compound, how does the inhibition read?
Answer: Its inhibition is 94.8% (active).

Question: For `O=C(c1ccc(-c2ccccc2)cc1)C1CCCN(C(=O)CSc2ncccn2)C1` (stereo unspecified), which inhibition is on record?
Answer: Its inhibition is 9.54% (inactive).

Question: Which inhibition does the source give for `COC(=O)C(Cc1ccc(OCCn2c(=O)sc3cc(C(=O)c4ccccc4)ccc32)cc1)C(=O)OC` here?
Answer: The inhibition was 51.7% (active).

Question: Which inhibition does the source give for `O=C(O)c1ccc(OS(=O)(=O)c2ccc(Cl)c(Cl)c2)cc1` here?
Answer: The inhibition was 35.4% (inactive).

Question: Which inhibition does the source give for `COc1ccc(NC(=O)C2Cc3ccc(C)cc3S2)cc1` (stereo unspecified) here?
Answer: Its inhibition is 21.4% (inactive).

Question: With `O=C(Nc1ccc(-c2ccco2)cc1)C1CCCN(C(=O)CCc2cnccn2)C1` (stereo unspecified) as the compound, how does the inhibition read?
Answer: Its inhibition is -19.9% (inactive).

Question: For `CCC(C)(C)C1CCC(NC(=O)c2ccnc(C)n2)CC1` (stereo unspecified), which inhibition is on record?
Answer: Its inhibition is 70.8% (active).

Question: For `c1ccc(NC2CCCN(Cc3ccc4nsnc4c3)C2)cc1` (stereo unspecified), which inhibition is on record?
Answer: The inhibition was 65.6% (active).

Question: For `O=C(NCC1CCC2(CC1)OCCO2)c1ccc(Cl)cc1F`, which inhibition is on record?
Answer: The inhibition was -19.8% (inactive).

Question: With `COC(=O)N1CCc2onc(-c3ccc(-c4ccccc4)cc3)c2C1` as the compound, how does the inhibition read?
Answer: The inhibition was 25.7% (inactive).

Question: Which inhibition does the source give for `COc1cccc(CNC(=O)c2ccc(-c3ccc(F)cc3)s2)c1` here?
Answer: Its inhibition is “inactive”.

Question: With `CC1(C)C(C=C(Cl)Cl)C1C(=O)OCc1cccc(Oc2ccccc2)c1` (stereo unspecified) as the compound, how does the inhibition read?
Answer: The inhibition was -12.7% (inactive).

Question: Which inhibition does the source give for `c1cn(-c2ccc(Oc3ccc4c(C5CC5)noc4n3)cc2)cn1` here?
Answer: The inhibition was 33.5% (inactive).

Question: With `Cc1nc(-c2c[nH]c(C(=O)NC3CCC4CCCC4C3)c2)cs1` (stereo unspecified) as the compound, how does the inhibition read?
Answer: The inhibition was 87.9% (active).

Question: With `Cc1cc(C)c2sc(NCC(C)C)nc2c1` as the compound, how does the inhibition read?
Answer: The inhibition was 13.6% (inactive).

Question: For `CN1CCN(c2ccc3nc(-c4c(N)c5c(F)cccc5[nH]c4=O)[nH]c3c2)CC1`, which inhibition is on record?
Answer: Its inhibition is 30.7% (inactive).

Question: With `CC1(C)C2CCC1(C)C(Nc1ncnc3sccc13)C2` (stereo unspecified) as the compound, how does the inhibition read?
Answer: Its inhibition is 41.4% (inactive).

Question: Which inhibition does the source give for `CN(Cc1cnccn1)c1ccc(-c2nc(-c3cccc(Cl)c3)no2)cn1` here?
Answer: The inhibition was 80.1% (active).

Question: Which inhibition does the source give for `O=C1CC(c2ccc(Br)s2)c2cnn(C3CCCC3)c2N1` (stereo unspecified) here?
Answer: The inhibition was 31.2% (inactive).

Question: For `Cn1cnnc1SCC(=O)Nc1ccc2c(c1)CCC2`, which inhibition is on record?
Answer: The inhibition was -17.5% (inactive).

Question: Which inhibition does the source give for `Fc1ccccc1CN1CCCC2(CCN(C3CCN(CCc4ccccc4)CC3)C2)C1` (stereo unspecified) here?
Answer: Its inhibition is 13.5% (inactive).

Question: Which inhibition does the source give for `O=C(O)c1cc(-c2ccc(Cl)c(Cl)c2)ns1` here?
Answer: Its inhibition is 90% (active).

Question: With `CC(NC(=O)CN1CCCCC1)c1ccc(F)cc1F` (stereo unspecified) as the compound, how does the inhibition read?
Answer: The inhibition was 51.7% (active).

Question: Which inhibition does the source give for `NC(=O)c1ccc(-c2nc(-c3ccc4c(c3)OCCO4)c(-c3ccccn3)[nH]2)cc1` here?
Answer: The inhibition was 40.2% (inactive).

Question: With `C(=Nn1c(-c2ccc3c(c2)OCCO3)csc1=NCCc1ccccc1)c1ccccn1` as the compound, how does the inhibition read?
Answer: Its inhibition is 30.9% (inactive).

Question: With `COc1cc(NC(=O)C(C)Oc2ccc(F)c(F)c2)cc(OC)c1` (stereo unspecified) as the compound, how does the inhibition read?
Answer: Its inhibition is 34.5% (inactive).

Question: With `CC(=O)Nc1ccc(NC(=O)Cn2nc(C)c([N+](=O)[O-])c2C)cc1` as the compound, how does the inhibition read?
Answer: The inhibition was 92.6% (active).

Question: With `CCN1CCc2c(sc(NC(=O)C(C)(C)C)c2-c2nc3ccccc3s2)C1` as the compound, how does the inhibition read?
Answer: The inhibition was 100% (active).

Question: For `O=S(=O)(c1cccc(Cl)c1Cl)N1CCc2sccc2C1`, which inhibition is on record?
Answer: Its inhibition is 17.2% (inactive).

Question: For `O=C(NN=CC(Br)=Cc1ccccc1)c1cnccn1`, which inhibition is on record?
Answer: Its inhibition is -13.9% (inactive).

Question: Which inhibition does the source give for `CCOC(=O)C(C#N)=NNc1sc(C(=O)OCC)c(C)c1C(=O)OCC` here?
Answer: The inhibition was -20.8% (inactive).

Question: With `O=S(=O)(Nc1ccc2c(c1)CCC2)c1ccc(F)cc1` as the compound, how does the inhibition read?
Answer: The inhibition was -4.64% (inactive).

Question: Which inhibition does the source give for `O=C(CCl)N1CCN(Cc2ccc(Cl)s2)CC1` here?
Answer: Its inhibition is -19.9% (inactive).

Question: For `O=C(Nc1ccc(N2CCC(NCCC3=CCCCC3)CC2)cc1)c1ccc2c(c1)OCO2`, which inhibition is on record?
Answer: Its inhibition is 47% (inactive).

Question: For `COc1ccc(-c2cnnc(N3CCC(c4ccccc4Cl)C3)n2)cc1` (stereo unspecified), which inhibition is on record?
Answer: The inhibition was “inactive”.

Question: With `c1ccc(OCc2noc(CN3CC[C@@H]4CCCC[C@H]4C3)n2)cc1` as the compound, how does the inhibition read?
Answer: Its inhibition is 66.7% (active).

Question: Which inhibition does the source give for `Cc1cc(=O)[nH]c(-n2nc(C3CC3)cc2NC(=O)COc2ccc(Cl)cc2)n1` here?
Answer: Its inhibition is 100% (active).

Question: Which inhibition does the source give for `Cc1nc(Cl)cc(NC(C)c2ccc(Cl)c(Cl)c2)n1` (stereo unspecified) here?
Answer: The inhibition was 6.72% (inactive).

Question: For `CCOC(=O)C1CSC(Cc2ccc(OCc3ccc([N+](=O)[O-])cc3)cc2)N1` (stereo unspecified), which inhibition is on record?
Answer: Its inhibition is 66% (active).

Question: For `Cc1nc2nc(CC(=O)N3CCOCC3)nn2c(C)c1Cl`, which inhibition is on record?
Answer: The inhibition was 52.5% (active).

Question: With `Oc1cccc2ccc(/C=C/c3ccccc3OC(F)F)nc12` as the compound, how does the inhibition read?
Answer: The inhibition was 100% (active).

Question: For `Clc1ccc2nc(SCc3nnc(C4CCC4)o3)[nH]c2c1`, which inhibition is on record?
Answer: The inhibition was 16.7% (inactive).

Question: With `CCN(CC)P(=S)(C=C1N(C)c2ccccc2C1(C)C)CC` (stereo unspecified) as the compound, how does the inhibition read?
Answer: The inhibition was 87.2% (active).

Question: With `CN1C(=O)C(=Cc2cccc(OCc3ccccc3Cl)c2)C(=O)N(C)C1=O` as the compound, how does the inhibition read?
Answer: Its inhibition is 14.1% (inactive).

Question: For `CC(=O)Nc1ccc(/C=C2\C(=O)c3c(O)ccc(Cl)c3C2C)cc1` (stereo unspecified), which inhibition is on record?
Answer: The inhibition was 28.3% (inactive).

Question: Which inhibition does the source give for `CCc1c(C)nc(-n2nc(C)cc2NC(=O)c2cccc(C)c2)[nH]c1=O` here?
Answer: Its inhibition is 101% (active).

Question: With `CN[C@H]1C[C@@H](N)[C@H](O)[C@@H](O[C@@H]2O[C@H](CO)[C@@H]3OC4(O[C@@H]3[C@@H]2O)O[C@H](C(N)CO)[C@H](O)[C@H](O)[C@H]4O)[C@@H]1O` (stereo partly specified) as the compound, how does the inhibition read?
Answer: Its inhibition is 41.3% (inactive).

Question: For `Cn1c(Cl)cnc1C1CC(c2cc(Cl)ccc2O)=NN1` (stereo unspecified), which inhibition is on record?
Answer: Its inhibition is 101% (active).

Question: Which inhibition does the source give for `CCN(CC)S(=O)(=O)c1ccc(C(=O)Nc2nc(-c3ccccc3)cs2)cc1` here?
Answer: Its inhibition is 35.8% (inactive).

Question: For `O=C(CN(Cc1ccccc1)C(=O)c1ccc(Cl)c(Cl)c1)Nc1cc(-c2ccccc2)nn1-c1ccc(F)cc1`, which inhibition is on record?
Answer: Its inhibition is -13.3% (inactive).

Question: With `CC(=NNC(=O)c1cc(-c2ccc(Cl)s2)[nH]n1)c1ccccc1O` as the compound, how does the inhibition read?
Answer: Its inhibition is 40.9% (inactive).

Question: Which inhibition does the source give for `CC1CCc2sc(-c3nn(CN4CCN(c5cnccn5)CC4)c(=S)o3)cc2C1` (stereo unspecified) here?
Answer: The inhibition was 95.3% (active).

Question: With `CCCNC(=O)COc1c(Cl)cc(Cl)c2ccc(C)nc12` as the compound, how does the inhibition read?
Answer: Its inhibition is 72.1% (active).

Question: For `CCOC(=O)C1=C(O)/C(=C\c2cccc(C)n2)SC1=Nc1cccc(F)c1`, which inhibition is on record?
Answer: The inhibition was -12.2% (inactive).
